Laboratory results taken from PubChem BioAssay (Tox21).
Results filed as inconclusive are left out. A call without a number means that no potency is given here. Calls of active or inactive are those of the source. Calls come from the whole dose curve; as a rule, active = well fitted curve in the direction sought with a large enough effect in the repeat runs; inconclusive = weak or mixed curves; inactive = no such curve, though single readings can be large; an effect the other way counts as inactive or inconclusive.

How the values were obtained:
[1] = biological target: Cytochrome P450 2D6 (Homo sapiens) (UniProt P10635); assay: Cytochrome P450 Family 2 Subfamily D Member 6 (CYP2D6) small molecule antagonists: luciferase reporter qHTS assay (AID 1671196); note: nearly all actives have a fitted effect of over 50% in size; note: potency is the fitted concentration of half-maximal effect
Chain of Cytochrome P450 2D6 (Homo sapiens) (P10635 whole entry, looked up): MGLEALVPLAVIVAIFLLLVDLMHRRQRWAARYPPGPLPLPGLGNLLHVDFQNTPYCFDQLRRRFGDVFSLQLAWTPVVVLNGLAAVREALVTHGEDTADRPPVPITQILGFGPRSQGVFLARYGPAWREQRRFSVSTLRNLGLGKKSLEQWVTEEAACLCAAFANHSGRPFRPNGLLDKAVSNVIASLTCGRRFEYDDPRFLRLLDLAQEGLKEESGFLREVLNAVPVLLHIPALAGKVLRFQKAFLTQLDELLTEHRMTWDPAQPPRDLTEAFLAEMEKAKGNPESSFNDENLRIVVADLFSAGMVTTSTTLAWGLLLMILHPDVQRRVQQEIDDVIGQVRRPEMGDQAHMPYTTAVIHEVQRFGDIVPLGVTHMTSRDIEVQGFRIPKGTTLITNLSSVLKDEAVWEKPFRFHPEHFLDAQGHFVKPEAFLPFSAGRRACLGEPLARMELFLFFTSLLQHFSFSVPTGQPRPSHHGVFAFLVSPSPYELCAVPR
Procedure, shortened: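 CYP2D6 enzyme–substrate mix was held with compound for 10 min at room temperature, then NADPH regeneration solution was added and the reaction ran 1 h at room temperature. Luciferin product was detected by luminescence after 20 min with detection reagent.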

[2] = biological target: Cytochrome P450 2C19 (Homo sapiens) (UniProt P33261); assay: Cytochrome P450 Family 2 Subfamily C Member 19 (CYP2C19) small molecule antagonists: luciferase reporter qHTS assay (AID 1671197); note: nearly all actives have a fitted effect of over 65% in size; note: potency is the fitted concentration of half-maximal effect
Chain of Cytochrome P450 2C19 (Homo sapiens) (P33261 whole entry, looked up): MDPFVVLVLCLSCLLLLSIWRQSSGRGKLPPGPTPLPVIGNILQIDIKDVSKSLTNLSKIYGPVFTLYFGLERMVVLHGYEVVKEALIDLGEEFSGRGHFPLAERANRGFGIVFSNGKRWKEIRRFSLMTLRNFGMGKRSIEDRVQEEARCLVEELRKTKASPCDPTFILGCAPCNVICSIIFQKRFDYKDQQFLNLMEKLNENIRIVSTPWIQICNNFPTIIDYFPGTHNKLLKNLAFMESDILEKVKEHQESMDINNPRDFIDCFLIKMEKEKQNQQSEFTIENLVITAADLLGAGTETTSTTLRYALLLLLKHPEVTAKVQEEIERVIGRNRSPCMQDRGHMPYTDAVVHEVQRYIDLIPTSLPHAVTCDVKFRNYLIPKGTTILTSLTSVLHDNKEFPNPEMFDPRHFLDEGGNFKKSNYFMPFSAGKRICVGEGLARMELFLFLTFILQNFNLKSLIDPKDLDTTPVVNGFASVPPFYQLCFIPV
Procedure, shortened: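 CYP2C19 P450-Glo, 1536-well qHTS. Cpd + enzyme/proluciferin substrate 10 min RT; + NADPH regen, 37C 1 h; stop with luciferin detection reagent, 20 min RT, luminescence (RLU). Pos ctrl ketoconazole.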

[3] = biological target: Cytochrome P450 2C9 (Homo sapiens) (UniProt P11712); assay: Cytochrome P450 Family 2 Subfamily C Member 9 (CYP2C9) small molecule antagonists: luciferase reporter qHTS assay (AID 1671198); note: nearly all actives have a fitted effect of over 50% in size; note: potency is the fitted concentration of half-maximal effect
Chain of Cytochrome P450 2C9 (Homo sapiens) (P11712 whole entry, looked up): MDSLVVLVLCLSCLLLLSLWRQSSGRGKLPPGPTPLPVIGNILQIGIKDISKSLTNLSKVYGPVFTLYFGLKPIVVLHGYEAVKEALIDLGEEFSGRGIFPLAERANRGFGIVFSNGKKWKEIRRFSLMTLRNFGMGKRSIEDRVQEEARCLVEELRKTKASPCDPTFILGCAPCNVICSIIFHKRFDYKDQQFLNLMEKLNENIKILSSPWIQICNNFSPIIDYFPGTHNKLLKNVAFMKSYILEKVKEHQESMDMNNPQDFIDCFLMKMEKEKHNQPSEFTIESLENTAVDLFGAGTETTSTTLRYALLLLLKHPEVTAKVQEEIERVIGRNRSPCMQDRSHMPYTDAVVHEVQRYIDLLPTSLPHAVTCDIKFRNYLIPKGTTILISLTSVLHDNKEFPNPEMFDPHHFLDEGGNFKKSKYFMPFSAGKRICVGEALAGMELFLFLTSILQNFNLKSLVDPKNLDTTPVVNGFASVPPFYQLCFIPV
Procedure, shortened: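 Enzyme-substrate mix preincubated with compound 10 min at room temperature; reaction started with NADPH regeneration solution, 1 h 37C. Luminescent luciferin product read after 20 min detection reagent.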

[4] = biological target: Voltage-gated inwardly rectifying potassium channel KCNH2 (Homo sapiens) (UniProt Q12809); assay: Human Ether-a-go-go-Related Gene (hERG) channel small molecule antagonists: fluorescence cell-based qHTS assay (AID 1671200);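 note: hERG-expressing U2OS cells given a thallium stimulus after FluxOR II dye loading; series mostly up to about 77 µM; nearly all actives have a fitted effect of over 50% in size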
Chain of Voltage-gated inwardly rectifying potassium channel KCNH2 (Homo sapiens) (Q12809 whole entry, looked up): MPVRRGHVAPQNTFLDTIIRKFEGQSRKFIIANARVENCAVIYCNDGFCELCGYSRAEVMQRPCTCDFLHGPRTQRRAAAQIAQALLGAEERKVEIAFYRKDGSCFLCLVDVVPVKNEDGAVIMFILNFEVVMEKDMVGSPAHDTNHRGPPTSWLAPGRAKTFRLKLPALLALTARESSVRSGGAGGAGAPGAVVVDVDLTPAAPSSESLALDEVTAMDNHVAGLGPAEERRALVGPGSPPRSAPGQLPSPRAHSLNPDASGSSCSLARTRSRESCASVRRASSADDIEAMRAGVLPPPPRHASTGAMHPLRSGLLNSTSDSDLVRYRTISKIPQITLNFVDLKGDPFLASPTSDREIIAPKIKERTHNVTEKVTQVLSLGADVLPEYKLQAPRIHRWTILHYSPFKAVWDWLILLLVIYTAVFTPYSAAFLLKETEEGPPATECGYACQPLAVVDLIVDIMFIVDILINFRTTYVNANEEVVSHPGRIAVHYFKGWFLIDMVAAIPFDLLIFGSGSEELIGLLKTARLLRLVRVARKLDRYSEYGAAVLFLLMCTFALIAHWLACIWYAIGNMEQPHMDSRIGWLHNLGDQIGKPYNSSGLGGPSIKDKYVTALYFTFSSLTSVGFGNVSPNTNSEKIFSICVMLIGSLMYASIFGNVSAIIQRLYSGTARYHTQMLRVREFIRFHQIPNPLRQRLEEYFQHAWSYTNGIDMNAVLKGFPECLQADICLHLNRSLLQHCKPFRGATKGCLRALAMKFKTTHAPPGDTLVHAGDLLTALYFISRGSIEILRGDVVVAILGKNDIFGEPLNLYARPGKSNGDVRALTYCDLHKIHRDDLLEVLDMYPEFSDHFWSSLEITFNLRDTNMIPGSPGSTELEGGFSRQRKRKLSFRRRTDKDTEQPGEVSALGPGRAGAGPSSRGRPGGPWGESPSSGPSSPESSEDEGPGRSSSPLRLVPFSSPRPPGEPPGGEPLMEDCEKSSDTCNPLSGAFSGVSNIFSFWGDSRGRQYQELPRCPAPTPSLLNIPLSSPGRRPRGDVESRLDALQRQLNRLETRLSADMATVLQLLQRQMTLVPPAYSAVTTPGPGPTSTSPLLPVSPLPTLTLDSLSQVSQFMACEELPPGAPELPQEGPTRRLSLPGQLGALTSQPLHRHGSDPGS
Procedure, shortened: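 Fluorescence at 540 nm emission (480 nm excitation) was recorded kinetically for 2 min at 1-second intervals once the thallium-containing stimulus reached cells previously loaded with FluxOR II dye.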

[5] = biological target: Cytochrome P450 3A4 (Homo sapiens) (UniProt P08684); assay: Cytochrome P450 Family 3 Subfamily A Member 4 (CYP3A4) small molecule antagonists: luciferase reporter qHTS assay (AID 1671201); note: nearly all actives have a fitted effect of over 50% in size; note: potency is the fitted concentration of half-maximal effect
Chain of Cytochrome P450 3A4 (Homo sapiens) (P08684 whole entry, looked up): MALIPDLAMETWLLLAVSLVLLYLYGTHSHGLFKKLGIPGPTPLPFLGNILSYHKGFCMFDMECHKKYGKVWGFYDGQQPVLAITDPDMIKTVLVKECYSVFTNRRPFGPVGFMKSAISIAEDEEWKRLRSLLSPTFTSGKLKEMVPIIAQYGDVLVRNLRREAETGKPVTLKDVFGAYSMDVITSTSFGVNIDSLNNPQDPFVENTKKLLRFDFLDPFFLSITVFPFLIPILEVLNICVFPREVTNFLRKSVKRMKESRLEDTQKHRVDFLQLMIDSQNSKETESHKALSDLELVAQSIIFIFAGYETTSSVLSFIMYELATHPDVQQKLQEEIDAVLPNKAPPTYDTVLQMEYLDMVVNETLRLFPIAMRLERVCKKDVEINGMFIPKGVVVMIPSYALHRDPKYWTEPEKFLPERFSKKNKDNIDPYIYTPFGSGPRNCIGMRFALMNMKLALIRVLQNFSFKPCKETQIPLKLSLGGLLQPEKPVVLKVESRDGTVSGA
Procedure, shortened: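 qHTS, 1536-well. CYP3A4 + proluciferin substrate, cpd 10 min RT → NADPH regen 1 h RT → detection reagent 20 min → luminescence (RLU). Ketoconazole positive control.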

[6] = biological target: Cytochrome P450 1A2 (Homo sapiens) (UniProt P05177); assay: Cytochrome P450 Family 1 Subfamily A Member 2 (CYP1A2) small molecule antagonists: luciferase reporter qHTS assay (AID 1671199); note: nearly all actives have a fitted effect of over 50% in size; note: potency is the fitted concentration of half-maximal effect
Chain of Cytochrome P450 1A2 (Homo sapiens) (P05177 whole entry, looked up): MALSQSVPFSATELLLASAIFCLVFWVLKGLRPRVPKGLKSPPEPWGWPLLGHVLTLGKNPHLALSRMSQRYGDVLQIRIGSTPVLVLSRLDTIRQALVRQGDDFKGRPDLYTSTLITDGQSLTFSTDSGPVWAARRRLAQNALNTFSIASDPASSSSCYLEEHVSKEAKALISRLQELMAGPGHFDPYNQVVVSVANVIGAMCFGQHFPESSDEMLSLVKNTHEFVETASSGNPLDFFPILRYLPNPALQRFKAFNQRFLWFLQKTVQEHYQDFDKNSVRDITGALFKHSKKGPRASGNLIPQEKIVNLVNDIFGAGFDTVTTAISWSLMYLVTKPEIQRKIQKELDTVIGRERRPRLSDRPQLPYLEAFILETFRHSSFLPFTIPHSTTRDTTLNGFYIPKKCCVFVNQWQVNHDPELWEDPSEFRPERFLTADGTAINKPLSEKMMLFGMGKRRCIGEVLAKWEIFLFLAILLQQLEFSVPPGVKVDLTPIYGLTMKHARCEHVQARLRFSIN
Procedure, shortened: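 Human CYP1A2 activity measured with a P450-Glo proluciferin substrate; compounds in DMSO preincubated 10 min at room temperature with enzyme-substrate mix, then NADPH regeneration system added for 1 h. Luciferin detection reagent, 20 min, luminescence read.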

Row | Structure (SMILES) | Potency [1] | Potency [2] | Potency [3] | Potency [4] | Potency [5] | Potency [6]
1 | O=Cc1ccc(Cl)c(Cl)c1 | inactive | inactive | inactive | inactive | inactive | 
2 | O=C(/N=N/C(=O)OCc1ccccc1)OCc1ccccc1 | inactive | 1.78 µM (active) | 14.2 µM (active) |  | 39.9 µM (active) | 17.8 µM (active)
3 | CCCCCCOC(=O)CC | inactive | inactive | inactive |  | inactive | inactive
4 | CC1COc2ccccc2N1 (configuration not stated) | inactive | 44.8 µM (active) |  | inactive | inactive | 31.7 µM (active)
5 | O=C(O)CCSSCCC(=O)O | inactive | inactive | inactive | inactive | inactive | 
6 | CCCOC(OCCC)OCCC | inactive | inactive | inactive | inactive | inactive | 
7 | OCCCCC(O)CO (configuration not stated) | inactive | inactive | 67.2 µM (active) |  | inactive | 
8 | CN(C)c1ccc(C=O)cc1 | inactive | 79.6 µM (active) | 35.6 µM (active) | inactive | inactive | 
9 | CCc1ccc(C=O)cc1 | inactive | inactive | inactive | inactive | inactive | 
10 | C=C(C)C(=O)OCCNC(C)(C)C | inactive | 70.9 µM (active) | inactive | inactive | inactive | 
11 | Cc1cccc(C)c1OCC(C)N (configuration not stated) | 13.8 µM (active) | inactive |  |  | inactive | 1.62 µM (active)
12 | COCCc1ccc(OCC2CO2)cc1 (configuration not stated) | inactive | inactive |  | inactive | inactive | inactive
13 | OCCN(CCO)c1cccc(Cl)c1 | inactive | 31.7 µM (active) |  | inactive | inactive | 
14 | FC(F)(F)c1ccccc1-n1ccnc1 | 2.19 µM (active) | 5.49 µM (active) |  | inactive |  | 5.49 µM (active)
15 | COCCOCCOCCOCCOCCO | inactive | inactive | inactive | inactive | inactive | 
16 | CC(=O)c1sc(C)nc1C | inactive | inactive | inactive | inactive | inactive | 
17 | C[C@@H]1O[C@@H](O[C@@H]2[C@@H](O)[C@H](OCCc3ccc(O)c(O)c3)O[C@H](CO[C@@H]3O[C@H](CO)[C@@H](O)[C@H](O)[C@H]3O)[C@H]2OC(=O)/C=C/c2ccc(O)c(O)c2)[C@H](O)[C@H](O)[C@H]1O | inactive | inactive |  | inactive | inactive | inactive

Row | Structure (SMILES) | Potency [1] | Potency [2] | Potency [3] | Potency [4] | Potency [5] | Potency [6]
18 | Brc1ccc(-c2ccccc2)cc1 | inactive | inactive |  |  | inactive | 6.31 µM (active)
19 | O=C(O)c1ccc(Cl)cc1Cl | inactive | inactive | inactive | inactive | inactive | 
20 | O=C(OCC(COC(=O)c1cccnc1)(COC(=O)c1cccnc1)COC(=O)c1cccnc1)c1cccnc1 | inactive | inactive |  | inactive |  | inactive
21 | Cc1ccccc1C(=O)Nc1ccc(C(=O)N2CCCC(N(C)C)c3ccccc32)cc1 (configuration not stated) | inactive | inactive |  |  |  | inactive
22 | COC(=O)c1ccccc1C(=O)c1ccc(OCCN2CCCCC2)cc1 | 15.5 µM (active) | inactive | inactive | inactive | inactive | 
23 | Nc1ccc(S(=O)(=O)Nc2ccc(Cl)nn2)cc1 | inactive | inactive |  | inactive | inactive | 
24 | COc1ccc(-c2cc(=O)c3c(O)cc(O[C@@H]4O[C@H](CO[C@@H]5O[C@@H](C)[C@H](O)[C@@H](O)[C@H]5O)[C@@H](O)[C@H](O)[C@H]4O)cc3o2)cc1O | inactive | inactive |  |  | inactive | 
25 | COc1cc(NS(=O)(=O)c2ccc(N)cc2)nc(OC)n1 | inactive | inactive |  | inactive | inactive | 
26 | NS(=O)(=O)c1ccc(NC(=O)CCC(=O)O)cc1 | inactive | inactive | inactive | inactive | inactive | 
27 | C=CC(OCC)OCC | inactive | inactive | inactive | inactive | inactive | 
28 | CC(=O)Nc1cccc(C)c1 | inactive | 71.3 µM (active) | inactive | inactive | inactive | 
29 | CCC(C=O)CC | inactive | inactive | inactive | inactive | inactive | 
30 | CC[C@H](C)C(=O)O[C@H]1C[C@H](O)C=C2C=C[C@H](C)[C@H](CC[C@@H](O)C[C@@H](O)CC(=O)O)[C@H]21 | inactive | inactive |  | inactive | inactive | inactive
31 | CCNC(=O)C1CC(C)CCC1C(C)C (configuration not stated) | inactive | 17.8 µM (active) |  | inactive | 17.8 µM (active) | inactive
32 | O=C1c2ccccc2C(=O)c2cc(S(=O)(=O)O)ccc21 | 40.1 µM (active) | 31.8 µM (active) | 12.7 µM (active) | inactive | inactive | 
33 | CCOC(=O)c1ccc(OC(=O)CCCCCN=C(N)N)cc1 | 0.309 µM (active) | inactive | inactive |  | inactive | 
